Screening results deposited in PubChem BioAssay by several laboratories.
Vc quorum ag = inducers of Vibrio cholerae quorum light production without autoinducers. V. cholerae BH1578 lux reporter, luminescence, 6 h. 350,000 compounds, 0.16% hits. activation, % at 18.7 µM; in the data active means activation mostly above about 9.7%, no sharp cut-off
PrPC surface inh = cell surface PrPC inhibition, primary TR-FRET screen | P04156 | TR-FRET read-out | inhibition, % at 13.8 µM | 370,000 compounds, 0.43% hits; in the data active means inhibition above about 24%; further: 0% = median of the test wells and 100% = reference compound wells
VHR inh abs = inhibitors of human VHR1 phosphatase (DUSP3). P51452. recombinant VHR phosphatase, pNPP absorbance. inhibition, % at 13.3 µM. 290,000 compounds, 0.52% hits; in the data active means inhibition above about 50%
TcdB inh = inhibitors of Clostridioides difficile toxin B glycohydrolase; P18177; TcdB glycohydrolase enzymatic assay, plate reader; inhibition, % at 9.99 µM; 350,000 compounds, 0.24% hits; AID 652162; in the data active means inhibition above about 10%
CCHF vOTU inh = blocks the CCHF virus ovarian tumor domain protease; CCHFV vOTU protease, Pep-AMC fluorescence; 370,000 compounds, 0.55% hits; inhibition, % at 11.5 µM; AID 651958; in the data active means inhibition above about 30%; further: 0% = vehicle wells with enzyme and 100% = no enzyme wells
SSB-PriA inh = inhibitors of Klebsiella pneumoniae PriA binding to SSB C-terminal tail; 430,000 compounds, 0.6% hits; inhibition, % at 33 µM; AlphaScreen SSBct-PriA binding, biotinylated peptide; in the data active means inhibition mostly above about 37%, no sharp cut-off; inactive means mostly below about 20%;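 further: plate controls were negative control peptide for no effect and reference peptide for full effect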
PrPC TRFRET cf = cell surface PrPC inhibition, TR-FRET confirmation; shares compounds with PrPC surface inh; cell surface PrPC level; inhibition, % at 13.8 µM; 1,500 compounds, 65% hits; in the data active means inhibition above about 25%
LD9 cytotox = LD9 cell cytotoxicity, PrPc inhibitor counter-screen; LD9 cells cytotoxicity, luminescence viability; inhibition, % at 13.8 µM; 1,500 compounds, 29% hits; shares compounds with PrPC surface inh; in the data active means inhibition above about 9.5%
* marks the source's active call; other numbers are inactive results; i = inactive; . = no result given. Sampled rows, rich in hits. Any-hit rate of the full collection: about 1.5%.

SMILES | Vc quorum ag | PrPC surface inh | VHR inh abs | TcdB inh | CCHF vOTU inh | SSB-PriA inh | PrPC TRFRET cf | LD9 cytotox
Cn1c(=O)cc(OCCCC(=O)NCc2ccccn2)c2ccccc21 | -0.3 | 5.9 | 31.9 | . | -1.0 | -15.7 | . | .
Cc1nc(-c2ccccc2NC(=O)c2ncccn2)cs1 | . | . | . | . | . | -9.0 | . | .
O=C(COc1ccc2ccccc2c1Br)NC(=S)Nc1cccc(CO)c1 | -0.3 | 61.2* | -2.5 | . | 5.3 | -13.1 | 66.1* | -7.7
Brc1ccc2nc(-c3ccco3)c(Cc3ccccc3)n2c1 | . | 37.1* | . | -1.5 | 21.6 | . | 66.3* | 1.3
Cc1ccc2c(COC(=O)c3ccccc3Cl)cc(=O)oc2c1 | -0.4 | 5.9 | 16.0 | -0.8 | -3.1 | -5.1 | . | .
CN1CCN(S(=O)(=O)c2cccc(C(=O)Nc3cc(C(N)=O)cc(C(N)=O)c3)c2)CC1 | -0.2 | 30.0* | 18.7 | 0.2 | -15.0 | 7.5 | 25.2* | 4.0
CC(=O)c1sc(NC(=O)CCOc2ccccc2)nc1C | 0.7 | 35.5* | 14.4 | . | 11.9 | -6.0 | 40.8* | -6.3
O=C(Nc1nc(-c2ccc3ccccc3c2)cs1)c1ccc([N+](=O)[O-])o1 | . | . | . | . | . | -2.0 | . | .
COc1cccc(C(=O)NCc2ccc3c(c2)cc(C)n3C)c1 | i | 45.8* | 10.3 | -0.1 | 1.2 | 14.6 | 49.1* | -0.5
CC(=NNC(=O)c1ccccc1)C1=C(O)CC(C)(C)CC1=O | . | . | . | . | . | 2.3 | . | .
CC(C)c1ccc(OCCCCN2CCCCC2)cc1 | i | 2.9 | 10.0 | 0.7 | 2.7 | -0.6 | . | .
Cc1ccc(S(=O)(=O)CCc2nnc(NC(=O)c3cnccn3)s2)cc1 | -0.1 | -6.8 | -13.3 | . | 0.9 | 4.6 | . | .
O=C1O[C@@H](c2ccc(O)cc2)Cc2cccc(O)c21 | i | -1.4 | . | -0.6 | 0.3 | 0.7 | . | .
O=C(NCCCn1ccnc1)c1noc2c1CCCC2 | i | -6.1 | 7.1 | . | -9.4 | 1.9 | . | .
O=C(COc1ccc(Cl)cc1Cl)N1CC[C@H](c2ccc3c(c2)OCO3)C1 | . | . | . | . | . | -9.0 | . | .
CC(C)(C)c1ccc(OCCC(=O)Nc2cccc(S(=O)(=O)N3CCOCC3)c2)cc1 | i | 24.8* | 20.8 | -1.1 | 15.7 | -8.9 | 15.9 | -2.3
c1ccc(-c2ccc(CNc3nc(-c4ccccn4)nnc3-c3ccccc3)cc2)cc1 | . | 28.9* | . | . | . | . | 36.7* | 27.6*
CSCC[C@@H](C(=O)Nc1ccc2c(c1)OCCO2)N1Cc2ccccc2C1=O | . | -6.8 | 8.2 | 2.2 | 5.7 | 21.1 | . | .
Cc1ccc(NS(=O)(=O)c2ccc(Cl)c(C(=O)Nc3ccccc3-c3nc4ccccc4[nH]3)c2)cc1C | 0.0 | 25.6* | 1.3 | . | -13.6 | 6.3 | 16.5 | -2.9
Nn1c(SCc2ccc(Br)cc2)nnc1-c1n[nH]c2c1CCC2 | . | 25.3* | . | . | -1.1 | . | 18.9 | 8.3
O=C(COc1ccc2ccccc2c1Br)Nc1cccnc1 | i | 47.5* | 6.4 | 2.1 | -0.2 | -4.0 | 68.1* | -3.2
CCc1ccc(C(=O)NNc2ccc(Cl)cc2)cc1 | 0.5 | 30.8* | 5.9 | -6.4 | 21.8 | 8.0 | 42.9* | 3.0
O=C(COc1ccc2ccccc2c1Br)Nc1ccncc1 | 2.9 | 60.0* | -9.4 | -0.4 | 15.5 | 1.6 | 68.9* | 7.9
Cc1cc(C(=O)N/N=C\C(Br)=C\c2ccccc2)n[nH]1 | . | . | . | . | . | -16.0 | . | .
CCOc1ccccc1NC(=O)COc1coc(C(=O)N2CCc3ccccc32)cc1=O | . | . | . | . | . | -10.0 | . | .
SMILES | Vc quorum ag | PrPC surface inh | VHR inh abs | TcdB inh | CCHF vOTU inh | SSB-PriA inh | PrPC TRFRET cf | LD9 cytotox
COc1ccccc1-c1n[nH]c(=S)n1-c1ccccc1 | 0.7 | 48.4* | 6.6 | . | 6.0 | 0.3 | 61.1* | 5.9
CC(C)(C)CCNc1nc(-c2ccccn2)nnc1-c1ccccc1 | . | 27.9* | . | . | . | . | 27.2* | 33.5*
COC(=O)[C@]12C[C@H](CC(=O)NCCc3ccccc3OC)C(=O)N(Cc3ccccc3)C1=C[C@H](C(C)(C)C)O[C@@H]2C | . | -2.3 | . | 1.5 | 17.2 | . | . | .
CCCn1nnnc1NCc1ccccc1OCc1ccc(F)cc1 | -1.7 | -5.6 | 9.9 | . | 9.0 | -15.1 | . | .
COc1cn2c(cc1=O)C(=O)N(CCNC(=O)c1cccc(C)c1)CC2 | . | . | . | . | . | -15.0 | . | .
CC(/C=N\NC(=O)CCn1nnc2ccccc21)=C\c1ccccc1 | . | . | . | . | . | -4.0 | . | .
O=C(COc1cccc2cccnc12)Nc1cccc(S(=O)(=O)N2CCCC2)c1 | 0.7 | 31.3* | . | -5.1 | 13.7 | -3.0 | 5.5 | -0.3
CO[C@H]([C@H](C)/C=C/N(C)C=O)[C@@H](C)C(O)CC[C@H](C)[C@H](O)[C@H](C)[C@H]1OC(=O)/C=C/C(C)=C/C[C@H](O)C[C@@H]2C=CC[C@@H](C[C@H](OC)[C@@]3(CO3)[C@@H](OC)C[C@@H](OC)[C@@H]1C)O2 (some centres undefined) | . | 26.5* | . | . | . | . | 24.0 | 24.5*
COc1ccccc1NC(=O)CC1SC(N)=NC1=O (centres undefined) | . | . | . | . | . | -9.0 | . | .
CO[C@H]([C@H](C)/C=C/N(C)C=O)[C@@H](C)C(=O)CC[C@H](C)[C@H](O)[C@H](C)[C@H]1OC(=O)/C=C/C(C)=C/C[C@H](O)C[C@@H]2C=CC[C@@H](C[C@H](OC)C(C)(O)[C@@H](OC)C[C@@H](OC)[C@@H]1C)O2 (some centres undefined) | . | 47.1* | . | . | . | . | 41.8* | 25.1*
Cc1ccc(-n2nc3c(=S)[nH]nc(C)c3c2C)cc1 | i | 110.5* | -14.5 | . | -5.4 | -11.7 | 122.4* | -0.3
COc1ccc(CC(=O)NCc2ccc3c(c2)cc(C)n3C)cc1 | i | -1.1 | 19.0 | -0.3 | 4.8 | 13.2 | . | .
CC(NC(=O)CSc1ccc(S(=O)(=O)N2CCOCC2)cn1)c1ccc(Cl)cc1Cl (centres undefined) | -1.6 | 26.7* | . | 0.7 | 8.9 | -4.1 | 4.7 | 2.6
COc1ccc(Cl)cc1-c1n[nH]c(=S)o1 | -5.9 | 68.9* | -8.3 | . | 20.8 | -15.6 | 84.5* | -0.6
O=C(Nc1cc(-c2ccco2)nn1-c1nc(=O)cc(-c2ccccc2)[nH]1)c1cc(-c2ccccc2)on1 | . | . | . | . | . | -16.0 | . | .
CCc1cccc2c(C(=O)COC(=O)c3c(C)noc3C)c[nH]c12 | -1.5 | 4.1 | 10.5 | 0.7 | -8.6 | -9.8 | . | .
O=C(c1ccc(C(F)(F)F)cc1)C1CCCN(Cc2ccncc2)C1 (centres undefined) | -1.2 | 28.5* | 7.3 | 0.9 | -2.5 | -4.8 | 23.2 | 11.5*
N#Cc1c(-c2ccco2)nc(SCC(=O)Nc2cccc(Cl)c2)[nH]c1=O | i | 77.7* | -10.7 | . | 11.8 | -10.9 | 112.9* | -4.0
CCOc1cc2[nH]c(=S)n(C(C)C)c(=O)c2cc1OCC | -3.0 | 32.7* | 0.0 | . | 4.7 | -7.0 | 35.8* | -0.7
CCCCCCOC(=O)Cc1c(C)nc(N)[nH]c1=O | -2.8 | 1.0 | -8.5 | -3.2 | 11.1 | -3.7 | . | .
O=C(NCCOc1ccccc1)c1ccccc1Cl | -6.7 | 4.2 | 13.8 | 0.5 | 12.9 | -3.0 | . | .
O=C(CSc1ncccn1)Nc1cc(Cl)ccc1[N+](=O)[O-] | . | -5.9 | 0.5 | 1.5 | -0.6 | 18.7 | . | .
O=C(NNc1ccccc1)C(=O)NNS(=O)(=O)c1ccc(CCCl)cc1 | i | 26.8* | 20.4 | -6.5 | 7.2 | -12.2 | 24.1 | -3.0
OCCSc1ncnc2c1oc1ccccc12 | i | 3.4 | -5.4 | . | 12.8 | -11.0 | . | .
CCCCOc1ccc(C(=O)Nc2ccc3c(c2)N(CCOC)CCC3)cc1 | . | . | . | . | . | 22.0 | . | .
O=C(COC(=O)c1cc(=O)[nH]c2ccccc12)c1ccccc1 | i | 0.1 | 6.7 | 1.4 | -2.6 | -2.5 | . | .
